# Experimental data from PubChem BioAssay (NCATS).
# Inconclusive results are not listed. Calls of active or inactive are those of the source. Unless noted, calls follow the shape of the dose curve; as a rule, active = well fitted curve in the direction sought with a large enough effect; inconclusive = small, poorly fitted or top-dose-only effect, or another doubt; inactive = no such curve, though single readings can be large; an effect the other way counts as inactive or inconclusive. Square brackets hold non-standard residues; d marks the D form. Peptide text beside a SMILES is read from it. pGlu = O=C1CC[C@@H](C(=O)O)N1
# Test system: not listed separately
# Experiment: S16 Schwann cell viability assay (CellTiter-Glo assay) (AID 624031); also: nearly all actives have a fitted effect of over 70% in size;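 as to activity change, negative = cytotoxicity: cellular ATP luminescence as a viability measure; plate controls were DMSO-treated cells for no effect and cell-free wells for full effect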
# Settings: S16 rat Schwann cells viability, 24 h; series mostly up to 57.5 µM; activity change, negative = cytotoxicity: at the top concentration
# Method in brief: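 Native S16 rat Schwann cells, 500-750 cells/well in DMEM with 10% FBS, dosed with compound after overnight culture and incubated 24h at 37 degree Celsius/5% CO2. Viability by CellTiter-Glo luminescence; % activity normalized to no-cell wells and DMSO-treated cells.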
# Potency is read from the fitted curve at half-maximal effect.
SMILES,"activity change, negative = cytotoxicity",Potency
CO/N=C(/C(=O)N[C@@H]1C(=O)N2C(C(=O)O)=CCS[C@H]12)c1csc(N)n1,6.67% (inactive),
CC1CCC(C(C)C)C(OC(=O)c2ccccc2O)C1 (centres undefined),-1.37% (inactive),
CC(C)(CO)C(O)C(=O)NCCCC(=O)O (centres undefined),-24.7% (inactive),
CO[C@@H]1[C@@H](OC2OC(C)C(OC3CC(C)(O)C(OC(=O)CC(C)C)C(C)O3)C(N(C)C)C2O)[C@@H](CC=O)C[C@@H](C)C(=O)/C=C\C2O[C@H]2C[C@@H](C)OC(=O)C[C@H]1OC(C)=O (some centres undefined),-27.8% (inactive),
CCC(=O)O[C@@H](OP(=O)(CCCCc1ccccc1)CC(=O)N1C[C@H](C2CCCCC2)C[C@H]1C(=O)O)C(C)C (some centres undefined),-15.6% (inactive),
CCN1/C(=C/C=C/C=C/c2sc3ccccc3[n+]2CC)Sc2ccccc21,,7.21 µM (active)
O=NCc1ccc([N+](=O)[O-])o1,-2.64% (inactive),

# Test system: not listed separately
# Experiment: S16 Schwann cell PMP22 intronic element firefly luciferase assay (AID 624032); also: nearly all actives have a fitted effect of over 30% in size;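 as to activity change, negative = inhibition: plate controls were DMSO for no effect and PTC124 positive control mean for full effect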
# Settings: S16 rat Schwann cells, PMP22 element FLuc, 24 h; series mostly up to 57.5 µM; activity change, negative = inhibition: at the top concentration
# Method in brief: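 Luciferase reporter of PMP22 intronic-element expression in stably transfected S16 rat Schwann cells, read by ONE-Glo luminescence after 24 h compound exposure at 37 C. Activity scaled between DMSO (0%) and positive-control PTC124; concentration-effect curves quality-classified.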
SMILES,"activity change, negative = inhibition",Potency
CO/N=C(/C(=O)N[C@@H]1C(=O)N2C(C(=O)O)=CCS[C@H]12)c1csc(N)n1,-5.18% (inactive),
Cc1cc(CC(C)CC(C)(C)C)n(O)c(=O)c1 (centres undefined),,16.1 µM (active)
CC1CCC(C(C)C)C(OC(=O)c2ccccc2O)C1 (centres undefined),-7.55% (inactive),
CC(C)(CO)C(O)C(=O)NCCCC(=O)O (centres undefined),9.89% (inactive),
CO[C@@H]1[C@@H](OC2OC(C)C(OC3CC(C)(O)C(OC(=O)CC(C)C)C(C)O3)C(N(C)C)C2O)[C@@H](CC=O)C[C@@H](C)C(=O)/C=C\C2O[C@H]2C[C@@H](C)OC(=O)C[C@H]1OC(C)=O (some centres undefined),,5.73 µM (active)
CCC(=O)O[C@@H](OP(=O)(CCCCc1ccccc1)CC(=O)N1C[C@H](C2CCCCC2)C[C@H]1C(=O)O)C(C)C (some centres undefined),6.03% (inactive),
CC1(C)S[C@@H]2[C@H](NC(=O)COc3ccccc3)C(=O)N2[C@H]1C(=O)O,-14.3% (inactive),
O=NCc1ccc([N+](=O)[O-])o1,,12.8 µM (active)

# Test system: not listed separately
# Experiment: S16 Schwann cell PMP22 intronic element beta-lactamase assay (AID 624044; calls by dose curve; also: nearly all actives have a fitted effect of over 15% in size;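 as to ratio activity, negative = inhibition: 0% = DMSO and -100% = potassium clavulanate positive control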)
# Settings: S16 rat Schwann cells, PMP22 element beta-lactamase FRET, 24 h; series mostly up to 38.3 µM; ratio activity, negative = inhibition: at the top concentration
# Method in brief: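 Rat S16 Schwann cells with beta-Lac driven by a PMP22 intronic element, compound-treated 24 h at 37 °C. LiveBLAzer FRET B/G read: 460 nm normalized to potassium clavulanate vs DMSO; 535 nm FRET as viability; concentration-effect curves classified.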
SMILES,"ratio activity, negative = inhibition",Potency
CO/N=C(/C(=O)N[C@@H]1C(=O)N2C(C(=O)O)=CCS[C@H]12)c1csc(N)n1,1.29% (inactive),
Cc1cc(CC(C)CC(C)(C)C)n(O)c(=O)c1 (centres undefined),,2.51 µM (active)
CC1CCC(C(C)C)C(OC(=O)c2ccccc2O)C1 (centres undefined),-6.36% (inactive),
CC(C)(CO)C(O)C(=O)NCCCC(=O)O (centres undefined),-2.36% (inactive),
CO[C@@H]1[C@@H](OC2OC(C)C(OC3CC(C)(O)C(OC(=O)CC(C)C)C(C)O3)C(N(C)C)C2O)[C@@H](CC=O)C[C@@H](C)C(=O)/C=C\C2O[C@H]2C[C@@H](C)OC(=O)C[C@H]1OC(C)=O (some centres undefined),-26.5% (inactive),
CC1(C)S[C@@H]2[C@H](NC(=O)COc3ccccc3)C(=O)N2[C@H]1C(=O)O,-0.299% (inactive),
Nc1nc(Cl)nc2c1ncn2C1CC(O)C(CO)O1 (centres undefined),,3.55 µM (active)
O=NCc1ccc([N+](=O)[O-])o1,6.62% (inactive),

# Target: Glutathione peroxidase 1 (Homo sapiens) (UniProt P07203)
# Experiment: Primary qHTS Assay for Inhibitors of Recombinant Selenoprotein Glutathione Peroxidase 1 (GPX1) (AID 1845191); also: nearly all actives have a fitted effect of over 65% in size; as to activity, negative = inhibition: % is scaled to controls: 0 for no effect and ±100 for the full control effect
# Settings: recombinant GPX1, GR-coupled NADPH fluorescence, 15 min; series mostly up to 48.8 µM; activity, negative = inhibition: at the top concentration
# Method in brief: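 10 nM GPX1 + cpd, 30 min RT; start w/ 1 mM GSH, 0.5 mM cumene hydroperoxide, 0.5 mM NADPH, 100 nM GR, 0.01% BSA; buffer 50 mM Tris-HCl pH 7.5, 2 mM EDTA, 150 mM NaCl; Fl 340/450, 0 & 15 min.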
# Glutathione peroxidase 1 (Homo sapiens), sequence (P07203 whole entry, looked up): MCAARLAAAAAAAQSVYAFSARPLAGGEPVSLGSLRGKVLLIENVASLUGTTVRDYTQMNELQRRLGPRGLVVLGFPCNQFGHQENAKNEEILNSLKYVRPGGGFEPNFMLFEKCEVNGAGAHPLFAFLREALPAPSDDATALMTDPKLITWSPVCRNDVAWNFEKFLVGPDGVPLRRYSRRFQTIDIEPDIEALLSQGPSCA
SMILES,Potency,"activity, negative = inhibition",outcome
CC/C=C(\C(=O)N[C@H]1C(=O)N2C(C(=O)OCOC(=O)C(C)(C)C)=C(COC(N)=O)CS[C@H]12)c1csc(N)n1,6.26 µM (active),,
CC(C)(O)C1CCC(Nc2ccc3ncc(-c4cccc(C(F)(F)F)c4)n3n2)CC1 (centres undefined),,-23.7% (inactive),
CCCCCCCCCCCCC[N+](C)(C)Cc1ccccc1,,,inactive
CC(C)CC(NC(=O)CNC(=O)C(Cc1ccc(O)cc1)NC(=O)C(CO)NC(=O)C(Cc1c[nH]c2ccccc12)NC(=O)C(Cc1cnc[nH]1)NC(=O)C1CCC(=O)N1)C(=O)NC(CCCN=C(N)N)C(=O)N1CCCC1C(=O)NCC(N)=O (centres undefined),,,inactive
COc1cc(/C=C/C(=O)N2CCC=CC2=O)cc(OC)c1OC,,,inactive
CO/N=C(/C(=O)N[C@@H]1C(=O)N2C(C(=O)O)=CCS[C@H]12)c1csc(N)n1,10.1 µM (active),,
Cc1cc(CC(C)CC(C)(C)C)n(O)c(=O)c1 (centres undefined),,-14.2% (inactive),
O=c1cc(-c2cccc(O)c2)oc2c(O)c(O)ccc12,,,inactive
CC1CCC(C(C)C)C(OC(=O)c2ccccc2O)C1 (centres undefined),,-4.47% (inactive),
CC(C)(CO)C(O)C(=O)NCCCC(=O)O (centres undefined),,-11.7% (inactive),
CO[C@@H]1[C@@H](OC2OC(C)C(OC3CC(C)(O)C(OC(=O)CC(C)C)C(C)O3)C(N(C)C)C2O)[C@@H](CC=O)C[C@@H](C)C(=O)/C=C\C2O[C@H]2C[C@@H](C)OC(=O)C[C@H]1OC(C)=O (some centres undefined),,-24.9% (inactive),
CCCCCCCCCCCCCCCC(=O)OCC(O)C1OC(=O)C(O)=C1O (centres undefined),,,inactive
N[C@@H](C(=O)N[C@@H]1C(=O)N2C(C(=O)O)=C(Cl)CC[C@H]12)c1ccccc1,,-13.4% (inactive),
CCC(=O)O[C@@H](OP(=O)(CCCCc1ccccc1)CC(=O)N1C[C@H](C2CCCCC2)C[C@H]1C(=O)O)C(C)C (some centres undefined),,2.57% [at 9.52 µM] (inactive),
O=C1CCc2ccccc2O1,,,inactive
N=C(N)c1ccc(OCCCOc2ccc(C(=N)N)cc2Br)c(Br)c1,,1.37% (inactive),
CC(=O)O[C@@]12CO[C@@H]1C[C@H](O)[C@@]1(C)C(=O)[C@H](O)C3=C(C)[C@@H](OC(=O)C(O)[C@@H](NC(=O)OC(C)(C)C)c4ccccc4)C[C@@](O)([C@@H](OC(=O)c4ccccc4)[C@H]21)C3(C)C (some centres undefined),inactive,,
COc1cc([C@@H]2c3cc4c(cc3[C@@H](O[C@@H]3O[C@@H]5CO[C@@H](C)O[C@H]5[C@H](O)[C@H]3O)[C@H]3COC(=O)[C@H]23)OCO4)cc(OC)c1OP(=O)(O)O,,-18.3% (inactive),
NCCCC(N)C(=O)O (centres undefined),,-13.9% [at 27.7 µM] (inactive),
CC1(C)S[C@@H]2[C@H](NC(=O)COc3ccccc3)C(=O)N2[C@H]1C(=O)O,,-14.3% (inactive),
CCN1/C(=C/C=C/C=C/c2sc3ccccc3[n+]2CC)Sc2ccccc21,1.43 µM (active),,
Nc1nc(Cl)nc2c1ncn2C1CC(O)C(CO)O1 (centres undefined),,-10.3% (inactive),
O=NCc1ccc([N+](=O)[O-])o1,,-14.5% (inactive),
CCNC(=O)[C@H]1CCCN1C(=O)[C@H](CCCN=C(N)N)NC(=O)[C@H](CC(C)C)NC(=O)[C@H](CC(C)C)NC(=O)[C@@H](Cc1ccc(O)cc1)NC(=O)[C@H](CO)NC(=O)[C@@H](Cc1c[nH]c2ccccc12)NC(=O)[C@H](Cc1cnc[nH]1)NC(=O)[C@@H]1CCC(=O)N1 ([pGlu]H[dW]S[dY]LLR[dP]-NHEt),,-6.59% [at 27.7 µM] (inactive),
CO/N=C(/C(=O)N[C@@H]1C(=O)N2C(C(=O)OC(C)OC(C)=O)=C(COC(N)=O)CS[C@H]12)c1ccco1 (some centres undefined),20.2 µM (active),,
Nc1cccc(-c2csc(NC(=O)CCCCCCC(=O)NO)n2)c1,,-13.9% (inactive),
